Consider 29 molecules from PubChem BioAssay (Tox21).

Several values for one entry are separate records, joined by “and”; a condition that tells them apart may be missing. Equal entries are not always repeated. Unmarked numbers belong to inactive results. Inconclusive results are not listed. Activity calls are given as the source filed them. Unless noted, calls come from the whole dose curve.

Assay [1] concerns the target Thyrotropin receptor (Homo sapiens) (UniProt P16473). Briefly: qHTS assay to identify small molecule agonists of the thyroid stimulating hormone receptor (TSHR) signaling pathway (AID 1224843). Note: nearly all actives have a fitted effect of over 45% in size. Note: potency is the fitted concentration of half-maximal effect. The method, boiled down:
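Cell line HEK293 with TSHR; density 800/well. Exposure 30 min RT. Readout HTRF cAMP (cAMP-d2/anti-cAMP-cryptate), 1 h RT before reading.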
On the technique in general: qHTS replaces the single test concentration by a dilution series.

Assay [2] can be described thus: qHTS assay to identify small molecule agonists of the hypoxia (HIF-1) signaling pathway - cell viability counter screen (AID 1224844). Note: nearly all actives have a fitted effect of over 50% in size. Note: potency is the fitted concentration of half-maximal effect. The method in brief:
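Tox21 10K compounds were added to HRE-bla ME-180 cells (0.5% dialyzed FBS) and incubated 17 hrs at 37C; ATP-based CellTiter-Glo luminescence then reported cell viability in the same wells.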

Assay [3] is described as follows: qHTS assay to identify small molecule agonists of H2AX (AID 1224845; active = well fitted activation curve with a large enough effect in the signal ratio in the repeat runs, not every such curve was filed as active; the % refers to the signal ratio). The method, boiled down: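 Wild-type CHO-K1 cells plated overnight, then exposed 3 hr at 37C to compounds at 15 concentrations (0.76% DMSO). Lysed, then HTRF anti-pH2AX(S139)-cryptate/anti-H2AX-d2 detection after 24 hr at room temperature; emissions 665 and 620 nm.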
Assay [4] is described as follows: qHTS assay to identify small molecule agonists of the hypoxia (HIF-1) signaling pathway (AID 1224846; active = well fitted activation curve with a large enough effect in the signal ratio in the repeat runs, not every such curve was filed as active; the % refers to the signal ratio). The method, boiled down:
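Steps: seed ME-180 HRE-bla cells (2,000/well, 0.5% dialyzed FBS); incubate 5 hrs at 37C; pin-transfer compounds or DMSO; incubate 17 hrs; add LiveBLAzer B/G substrate CCF4-AM; measure reporter activation by FRET.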

The nature of assay [5]: qHTS RealTime-Glo MT Cell Viability Assay in HepG2 cells - 24 hour (AID 1224867; active = well fitted curve in the direction sought with a large enough effect in the repeat runs; an effect the other way counts as inactive or inconclusive; note: nearly all actives have a fitted effect of over 50% in size). The method in brief: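 Compound treatment began 5 h after plating HepG2 cells (600/well) with NanoLuc luciferase and prosubstrate. Plates stayed at 37 C for 40 h; luminescence was captured at six time points, 0 h through 40 h.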
Assay [6] can be described thus: qHTS RealTime-Glo MT Cell Viability Assay in HEK293 cells - 32 hour (AID 1224868; active = well fitted curve in the direction sought with a large enough effect in the repeat runs; an effect the other way counts as inactive or inconclusive; note: nearly all actives have a fitted effect of over 50% in size; note: potency is the fitted concentration of half-maximal effect). The method in brief:
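Quantitative high-throughput screen of the Tox21 10K library in HEK293: cells and RealTime-Glo reagents plated together, compound added at 5 h, luminescence monitored through 40 h at 37 C.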

A short description of assay [7]: A CellTox Green Cytotoxicity Assay to monitor cytotoxicity in HEK293 cells - 0 hour (AID 1224869; active = well fitted curve in the direction sought with a large enough effect in the repeat runs; an effect the other way counts as inactive or inconclusive; note: nearly all actives have a fitted effect of over 50% in size). The method in brief:
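Cytotoxicity was tracked continuously in HEK293 cells by a DNA-binding dye excluded from viable cells. Compounds were transferred in DMSO 5 h after seeding; fluorescence was recorded at intervals up to 40 h.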

Assay [8] in a line: qHTS assay to identify small molecule agonists of H2AX - cell viability counter screen (AID 1224847). Note: top concentration of the series differs between compounds; nearly all actives have a fitted effect of over 30% in size. The method in brief: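 Cells plated first: CHO-K1, 1000 per well in 10% FBS medium, incubated overnight at 37C. Then 15-point compound titration added (final DMSO 0.76%) for 3 hr. Finally CellTiter-Glo added and luminescence read.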
Assay [9] in a line: qHTS assay to identify small molecule antagonists of the estrogen related receptor (ERR) signaling pathway from Tox21 library (AID 1224848; active = well fitted curve in the direction sought with a large enough effect in the repeat runs; an effect the other way counts as inactive or inconclusive; note: nearly all actives have a fitted effect of over 50% in size; note: potency is the fitted concentration of half-maximal effect). The method, boiled down:
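Screening used an ERR reporter line supplied by NTP, exposed for 18 h at 37 C to library compounds delivered in DMSO. Signal was luciferase luminescence developed with ONE-Glo at room temperature for 30 min.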

The nature of assay [10]: qHTS assay to identify small molecule agonists of the estrogen related receptor (ERR) signaling pathway from Tox21 library (AID 1224849). Note: nearly all actives have a fitted effect of over 15% in size. To be noted: ERR reporter cell line, ONE-Glo luciferase, 18 h; at 92.4 µM (top of the series) unless noted. The method, boiled down: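 Agonist signal is luciferase luminescence from an ERR reporter cell line treated 18 h at 37 C with DMSO-dissolved compounds, read 30 min after ONE-Glo addition at room temperature.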
% is set by controls: 0 for no effect and ±100 for the full control effect.

Thyrotropin receptor (Homo sapiens), sequence (P16473 whole entry, looked up): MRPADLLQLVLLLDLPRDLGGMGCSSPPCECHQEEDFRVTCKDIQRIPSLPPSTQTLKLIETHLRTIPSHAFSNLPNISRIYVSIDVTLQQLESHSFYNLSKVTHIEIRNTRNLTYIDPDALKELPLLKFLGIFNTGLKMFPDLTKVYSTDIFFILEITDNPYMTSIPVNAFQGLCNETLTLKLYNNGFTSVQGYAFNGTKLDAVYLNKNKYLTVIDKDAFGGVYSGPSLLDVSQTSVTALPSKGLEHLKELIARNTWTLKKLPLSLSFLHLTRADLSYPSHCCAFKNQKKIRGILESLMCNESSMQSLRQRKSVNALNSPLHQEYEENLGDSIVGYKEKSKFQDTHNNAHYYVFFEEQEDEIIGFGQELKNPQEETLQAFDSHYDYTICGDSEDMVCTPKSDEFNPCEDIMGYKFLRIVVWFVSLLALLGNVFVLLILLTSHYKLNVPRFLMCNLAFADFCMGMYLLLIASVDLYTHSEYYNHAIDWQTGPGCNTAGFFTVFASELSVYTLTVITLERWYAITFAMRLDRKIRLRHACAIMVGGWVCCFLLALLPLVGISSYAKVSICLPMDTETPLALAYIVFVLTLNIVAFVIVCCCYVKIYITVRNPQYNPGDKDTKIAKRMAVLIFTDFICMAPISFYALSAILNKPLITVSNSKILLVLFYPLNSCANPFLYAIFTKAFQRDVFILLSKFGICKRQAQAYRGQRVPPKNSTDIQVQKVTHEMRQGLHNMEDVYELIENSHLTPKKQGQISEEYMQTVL

Consider `C=CC(C)(CCC=C(C)C)OC(=O)CC(C)C` (configuration not stated), for which the Potency entry in [1], in [2], in assay [3], in assay [5], in assay [6] and in [7] was “inactive” throughout. For the same molecule, the result in assay [4] was inactive.
In the case of `O=C(CCCN1CC=C(n2c(=O)[nH]c3ccccc32)CC1)c1ccc(F)cc1`, the Potency result in [1], in [2], in [3], in [5] and in [7] was “inactive” each time.
As for `CC1CC(OC(=O)C(O)c2ccccc2)CC(C)(C)N1C` (configuration not stated), the Potency result in [1], in [2], in [3], in assay [8], in assay [9] and in assay [5] was “inactive” throughout. Further, the Potency result in assay [6] and in [7] was “inactive” each time. For the same molecule, the activity change, positive = activation in assay [10] was -3.41% [at 42.5 µM].
For the molecule `C1C[C@@H]2[C@H]3CC[C@H](C3)[C@@H]2C1`, the Potency entry in assay [1], in assay [2], in assay [3], in assay [5], in assay [6] and in assay [7] was “inactive” in each case. In addition, the result in assay [4] was inactive.
As for `CCCCOc1ccc(OCCCN2CCOCC2)cc1`, the Potency entry in assay [1], in assay [2], in assay [3], in assay [8], in assay [5] and in assay [7] was “inactive” throughout.
Take `O=C(O)c1cccc(-c2noc(-c3ccccc3F)n2)c1`: the Potency entry in assay [1], in [2], in [3], in assay [5], in [6] and in [7] was “inactive” throughout. Moreover, in [4], the molecule was called inactive.
`C=C1C[C@@]23CC[C@H]4[C@@](C)(CCC[C@@]4(C)C(=O)O[C@@H]4O[C@H](CO)[C@@H](O)[C@H](O)[C@H]4O)[C@@H]2CC[C@]1(O[C@@H]1O[C@H](CO)[C@@H](O)[C@H](O[C@@H]2O[C@H](CO)[C@@H](O)[C@H](O)[C@H]2O)[C@H]1O[C@@H]1O[C@H](CO)[C@@H](O)[C@H](O)[C@H]1O)C3`: the Potency entry in assay [1], in assay [3], in assay [8], in assay [9], in assay [5] and in assay [6] was “inactive” each time. Besides, the Potency entry in [7] was “inactive”. Also, the molecule was called inactive in assay [4]. In addition, the activity change, positive = activation in assay [10] was 1.6%.
For `CCCCCCC(C)(C)C(=O)O`, the Potency result in [1], in [3], in [8], in assay [5], in [6] and in [7] was “inactive” throughout. Moreover, the molecule was classed as inactive in assay [4]. In assay [10], the activity change, positive = activation was -23%.
In the case of `C=Cc1ccc(S(=O)(=O)O)cc1`, the Potency entry in assay [1], in assay [3], in assay [8], in assay [9], in assay [5] and in assay [6] was “inactive” throughout. Also, in [7], the Potency entry is “inactive”. Besides, the result in assay [4] was inactive. Besides, the activity change, positive = activation in assay [10] is 6.91%.
As for `CCCCCCCC/C=C\CCCCCCCCO`, the Potency result in assay [1], in assay [3], in [8], in [9], in assay [5] and in [6] was “inactive” in each case. In addition, the Potency entry in assay [7] is “inactive”. In [4], the outcome was inactive. In addition, the activity change, positive = activation in assay [10] was 4.79%.
As for `O=C1c2ccccc2C(=O)C1c1ccc(Br)cc1`, the Potency result in assay [1], in assay [2], in [8], in [5], in assay [6] and in assay [7] was “inactive” throughout. For the same molecule, in assay [4], the call was inactive. For the same molecule, the activity change, positive = activation in [10] was 99.8% [at 42.5 µM] (active).
Regarding `C[C@@H]1CC(=O)NN=C1c1ccc(NN=C(C#N)C#N)cc1`, the Potency in assay [1] was 0.841 µM (active). Further, the Potency entry in [2] and in [7] was “inactive” throughout. In assay [10], the activity change, positive = activation was -30.7% [at 42.5 µM] and -38.2% [at 42.5 µM].
For `COc1cc(C(=O)NCCCCCC(=O)O)cc(OC)c1OC`, the Potency result in assay [1], in assay [2], in assay [9], in assay [5], in assay [6] and in [7] was “inactive” throughout. Further, in assay [4], the molecule was classed as inactive. Further, the activity change, positive = activation in assay [10] was 1.72% [at 42.5 µM].
For `O=C1c2ccccc2C(=O)c2c(O)c(O)cc(O)c21`, the Potency result in assay [1], in assay [2], in assay [9], in [5], in assay [6] and in [7] was “inactive” each time. In assay [4], the molecule was classed as inactive. In addition, the activity change, positive = activation in assay [10] is -7.48%.
Turning to `N#CCCN(CCO)CCO`, the Potency result in assay [1], in assay [2], in assay [8], in assay [5], in assay [6] and in [7] was “inactive” each time. Moreover, the call in assay [4] was inactive.
`Oc1cccc(Nc2ccccc2)c1`: the Potency entry in assay [1], in assay [2], in [5] and in assay [7] was “inactive” each time. Further, in assay [4], the molecule was called inactive. For the same molecule, the Potency in [6] is 14.4 µM (active).
Take `Cc1cc2c(OCC(CNC(C)(C)C)OC(=O)c3ccccc3)cccc2[nH]1` (configuration not stated): in assay [1], the Potency is 26.6 µM (active). In addition, the Potency result in [2], in assay [8], in assay [5] and in assay [7] was “inactive” in each case. Moreover, the molecule was called inactive in assay [4].
`CCCCCCNC(=O)n1cc(F)c(=O)[nH]c1=O`: the Potency result in assay [1], in assay [2], in assay [8], in [5], in assay [6] and in [7] was “inactive” in each case. In addition, the result in [4] was inactive. For the same molecule, the activity change, positive = activation in assay [10] was -8.15% [at 42.5 µM].
In the case of `CC(C)(O)c1ccc(CNC(=O)c2cccnc2Oc2ccc3nonc3c2)cc1`, the Potency result in [1], in assay [2], in assay [8], in [5] and in assay [7] was “inactive” in each case. Further, the molecule was called inactive in assay [4]. In assay [9], the Potency is 54.5 µM (active). In addition, the activity change, positive = activation in [10] was -39.3%.
On to `Cc1ccccc1N=C(N)Nc1ccccc1C`, for which the Potency result in assay [1], in [2], in [8], in assay [5], in assay [6] and in assay [7] was “inactive” throughout. The outcome in assay [4] was inactive. The activity change, positive = activation in [10] was -3.25%.
On to `CCOC(=O)/C=C/C(=O)OCC`, for which the Potency entry in assay [1], in [2], in assay [9], in assay [5], in [6] and in assay [7] was “inactive” in each case. The molecule was called inactive in assay [4]. Also, the activity change, positive = activation in assay [10] is 6.14%.
As for `CCCCC(CC)COP(=O)(O)O` (configuration not stated), the Potency result in [1], in assay [8], in assay [5] and in assay [7] was “inactive” each time. In [2], the Potency is 12.5 µM (active). Also, the molecule was called inactive in [4].
With `O=[N+]([O-])c1ccc(O/N=C/c2cc(Br)c(O)c(Br)c2)c([N+](=O)[O-])c1`, the Potency entry in assay [1], in assay [2], in assay [5] and in assay [7] was “inactive” throughout. Also, in [4], the molecule was called inactive. The Potency in assay [6] is 43.4 µM (active).
For `CCOC(=O)c1ccc(OCCN2C[C@H](O)[C@@H](O)[C@H](O)[C@H]2CO)cc1`, the Potency result in [1], in assay [2], in [8], in assay [5], in assay [6] and in assay [7] was “inactive” in each case. Also, the call in assay [4] was inactive.
In the case of `O=C(O)CCC(=O)C(=O)O`, the Potency entry in [1], in assay [2], in assay [5], in [6] and in assay [7] was “inactive” in each case.
For `CN1C(=O)c2ccccc2C1=O`, the Potency result in assay [1], in [2], in [5] and in assay [7] was “inactive” in each case. In assay [10], the activity change, positive = activation is 1.36%.
With `Oc1ccc(Cl)c2cccnc12`, the Potency entry in assay [1], in assay [2], in assay [8], in assay [5] and in assay [7] was “inactive” in each case. In addition, in assay [4], the outcome was inactive. Besides, the activity change, positive = activation in assay [10] is -56.3% [at 42.5 µM].
For the molecule `O=C(CCc1ccc(O)cc1)c1c(O)cc(O)cc1O`, the Potency result in [1], in assay [2], in assay [5] and in assay [7] was “inactive” throughout. Further, the activity change, positive = activation in [10] was -22.5%. The Potency in assay [6] was 39.8 µM (active).
`CN1C[C@H](C(=O)N[C@]2(C)O[C@@]3(O)[C@@H]4CCCN4C(=O)[C@H](Cc4ccccc4)N3C2=O)C[C@@H]2c3cccc4[nH]cc(c34)C[C@H]21`: the Potency result in [1] and in assay [7] was “inactive” throughout. The Potency in assay [2] was 12 µM (active); in [6], 21.3 µM (active). In assay [10], the activity change, positive = activation was -52.3% [at 42.5 µM].
